This is an account of results in ChEMBL document CHEMBL3988442, “University of Dundee, Small-Polar-MMV Screening Library” (2021).

For some of these results: Entries with a potency or affinity are not part of this list.

Holding throughout (parameters): scale not given: direction of the effect not stated beside the values
In assay [1] the target is Protein translocase subunit SecA (Escherichia coli (strain K12)) (UniProt P10408). The assay is described as follows: Assay to Identify E. coli SecA ATPase Inhibitors. It counts as functional. The conditions noted are these: 30 µM.
Chain of Protein translocase subunit SecA (Escherichia coli (strain K12)) (P10408 whole entry): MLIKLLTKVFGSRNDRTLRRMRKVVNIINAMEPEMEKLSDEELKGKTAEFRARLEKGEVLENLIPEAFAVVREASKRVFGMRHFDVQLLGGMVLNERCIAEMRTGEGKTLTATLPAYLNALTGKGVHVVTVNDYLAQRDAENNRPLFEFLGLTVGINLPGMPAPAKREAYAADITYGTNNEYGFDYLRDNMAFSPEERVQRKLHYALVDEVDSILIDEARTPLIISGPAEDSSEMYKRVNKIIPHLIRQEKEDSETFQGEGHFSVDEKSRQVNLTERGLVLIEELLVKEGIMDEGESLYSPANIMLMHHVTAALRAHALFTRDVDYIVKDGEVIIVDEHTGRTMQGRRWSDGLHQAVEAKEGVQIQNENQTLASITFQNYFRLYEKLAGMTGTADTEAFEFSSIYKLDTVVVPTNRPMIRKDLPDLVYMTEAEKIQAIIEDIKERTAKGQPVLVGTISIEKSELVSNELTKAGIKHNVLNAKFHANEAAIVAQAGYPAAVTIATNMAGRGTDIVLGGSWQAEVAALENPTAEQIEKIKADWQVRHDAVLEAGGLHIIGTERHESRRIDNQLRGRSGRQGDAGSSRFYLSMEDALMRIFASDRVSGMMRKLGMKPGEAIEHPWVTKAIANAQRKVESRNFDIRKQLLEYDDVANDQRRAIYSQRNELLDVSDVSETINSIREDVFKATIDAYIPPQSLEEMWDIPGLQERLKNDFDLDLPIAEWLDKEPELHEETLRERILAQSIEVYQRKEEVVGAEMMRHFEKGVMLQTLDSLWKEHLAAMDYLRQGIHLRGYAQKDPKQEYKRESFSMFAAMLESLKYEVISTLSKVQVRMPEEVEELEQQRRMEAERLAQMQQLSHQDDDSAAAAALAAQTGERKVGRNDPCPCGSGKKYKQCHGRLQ
In assay [2] the target is T1, Ubiquitin-activating enzyme e1, putative (Leishmania donovani (strain BPK282A1)) (UniProt E9BSI1).
T1 sequence (whole entry): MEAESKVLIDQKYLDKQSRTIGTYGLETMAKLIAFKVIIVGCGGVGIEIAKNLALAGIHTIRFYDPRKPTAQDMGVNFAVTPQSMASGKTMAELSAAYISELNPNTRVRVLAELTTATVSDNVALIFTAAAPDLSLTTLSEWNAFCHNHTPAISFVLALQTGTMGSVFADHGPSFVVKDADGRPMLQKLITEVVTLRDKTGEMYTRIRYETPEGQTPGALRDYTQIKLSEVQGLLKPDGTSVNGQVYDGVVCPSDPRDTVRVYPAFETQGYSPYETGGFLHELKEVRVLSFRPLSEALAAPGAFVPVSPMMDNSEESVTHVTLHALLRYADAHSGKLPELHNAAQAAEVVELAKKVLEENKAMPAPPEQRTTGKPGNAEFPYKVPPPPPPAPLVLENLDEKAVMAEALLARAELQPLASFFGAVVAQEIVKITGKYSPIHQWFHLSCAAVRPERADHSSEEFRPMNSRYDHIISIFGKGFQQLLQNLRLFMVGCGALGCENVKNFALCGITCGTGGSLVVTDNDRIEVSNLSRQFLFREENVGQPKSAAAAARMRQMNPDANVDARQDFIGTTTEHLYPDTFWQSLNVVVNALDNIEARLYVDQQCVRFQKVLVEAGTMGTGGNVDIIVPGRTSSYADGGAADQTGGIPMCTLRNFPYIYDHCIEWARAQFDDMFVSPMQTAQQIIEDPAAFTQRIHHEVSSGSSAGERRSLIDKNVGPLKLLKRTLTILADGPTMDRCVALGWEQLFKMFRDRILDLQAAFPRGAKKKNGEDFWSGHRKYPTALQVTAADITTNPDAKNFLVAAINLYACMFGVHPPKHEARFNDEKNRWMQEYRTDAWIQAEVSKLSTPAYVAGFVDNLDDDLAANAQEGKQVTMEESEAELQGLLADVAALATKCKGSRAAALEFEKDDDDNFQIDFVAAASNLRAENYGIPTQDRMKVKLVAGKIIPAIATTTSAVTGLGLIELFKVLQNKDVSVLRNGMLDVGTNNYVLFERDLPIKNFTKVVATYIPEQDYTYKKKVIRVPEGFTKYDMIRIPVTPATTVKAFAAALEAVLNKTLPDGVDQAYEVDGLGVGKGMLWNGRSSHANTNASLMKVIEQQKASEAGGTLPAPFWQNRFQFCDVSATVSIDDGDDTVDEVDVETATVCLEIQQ
The assay can be described thus: Leishmania donovani Ubiquitin Activating Enzyme (LdE1). It counts as functional. Conditions: 30 µM.

Assay [3] addresses T2, Aspartate--tRNA(Asp/Asn) ligase (Mycobacterium tuberculosis (strain ATCC 25618 / H37Rv)) (UniProt P9WFW3).
T2 sequence (whole entry): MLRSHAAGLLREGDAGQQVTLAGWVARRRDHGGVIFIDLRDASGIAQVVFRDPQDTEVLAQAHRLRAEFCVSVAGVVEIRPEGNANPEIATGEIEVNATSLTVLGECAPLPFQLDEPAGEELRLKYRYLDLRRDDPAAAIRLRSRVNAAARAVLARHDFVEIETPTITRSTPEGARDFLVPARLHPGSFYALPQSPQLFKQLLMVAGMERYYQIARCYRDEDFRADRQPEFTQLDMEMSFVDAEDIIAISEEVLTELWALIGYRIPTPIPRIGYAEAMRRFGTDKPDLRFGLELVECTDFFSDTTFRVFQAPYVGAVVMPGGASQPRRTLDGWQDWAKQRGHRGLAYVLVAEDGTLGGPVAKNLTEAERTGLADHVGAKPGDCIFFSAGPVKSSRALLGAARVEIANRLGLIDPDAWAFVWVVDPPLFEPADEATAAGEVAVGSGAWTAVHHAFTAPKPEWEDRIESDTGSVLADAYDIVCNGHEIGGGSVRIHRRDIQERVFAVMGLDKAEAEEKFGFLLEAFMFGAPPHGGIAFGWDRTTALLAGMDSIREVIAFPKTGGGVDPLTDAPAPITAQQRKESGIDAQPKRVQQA
The assay can be described thus: Assay for Asp RNA synthetase-1 from Mycobacterium tuberculosis. It counts as functional. Conditions: 30 µM.

Assay [4] concerns the target AMP-activated protein kinase, AMPK (Homo sapiens) (UniProt P54646+O43741+P54619+Q9UGJ0+Q9Y478+Q13131+Q9UGI9). The assay is described as follows: AMP-dependent Kinase enzyme assay. An in vitro enzyme assay that detects ADP turnover that is directly proportional to AMPK activity. This uses naive AMPK that is activated during the assay with MK-8722. The class given is functional. The conditions noted are these: 30 µM.

Assay [5] has as its target Sialic acid-binding Ig-like lectin 9 (Homo sapiens) (UniProt Q9Y336). The assay can be described thus: Hs-Siglec9 ALPHAscreen SOP 20170721. Conditions: 10 µM.
The subject of assay [6] is Trypanosoma cruzi. The assay is described as follows: Trypanosoma cruzi phosphomannomutase and mannose-1-phosphate guanylyltransferase assay. The class given is functional. The conditions noted are these: 10 µM.
The target of assay [7] is T3, Arginase-2, mitochondrial (Homo sapiens) (UniProt P78540).
T3 sequence (whole entry): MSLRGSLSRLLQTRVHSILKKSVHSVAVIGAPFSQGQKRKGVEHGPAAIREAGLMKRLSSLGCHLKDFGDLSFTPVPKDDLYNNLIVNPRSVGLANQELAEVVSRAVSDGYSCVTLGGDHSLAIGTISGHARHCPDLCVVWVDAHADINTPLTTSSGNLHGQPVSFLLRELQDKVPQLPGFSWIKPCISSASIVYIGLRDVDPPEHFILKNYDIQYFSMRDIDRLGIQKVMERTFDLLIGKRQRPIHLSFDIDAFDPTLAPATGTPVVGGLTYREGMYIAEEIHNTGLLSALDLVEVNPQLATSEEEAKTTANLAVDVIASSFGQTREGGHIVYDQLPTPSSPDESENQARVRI
The assay can be described thus: in vitro enzyme assay to detect the production of urea directly proportional to the activity of Arginase II. Further: in the data most compounds retested in dose-response had high values. The class given is functional. The conditions noted are these: 33.3 µM.

For assay [8], the target named is T4, Proteasome subunit beta (Trypanosoma cruzi) (UniProt O96673).
T4 sequence (whole entry): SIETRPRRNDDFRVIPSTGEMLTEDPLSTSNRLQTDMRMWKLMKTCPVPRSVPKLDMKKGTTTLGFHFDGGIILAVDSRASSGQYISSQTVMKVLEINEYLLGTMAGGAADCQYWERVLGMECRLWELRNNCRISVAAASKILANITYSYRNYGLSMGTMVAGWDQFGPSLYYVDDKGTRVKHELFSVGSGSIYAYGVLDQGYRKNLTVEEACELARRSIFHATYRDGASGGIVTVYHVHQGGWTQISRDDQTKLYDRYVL
The assay can be described thus: Trypanosoma cruzi proteasome chymotrypsin-like activity (TcProtChymo) assay. Further: in the data most compounds retested in dose-response had high values. The conditions noted are these: 9.37 µM. It counts as functional.

The species named for assay [9] is Homo sapiens. The assay is described as follows: To identify inhibition of the IFN signalling (Jak-Stat) pathway via expression of an eGFP reporter gene under the control of an IFN-stimulated response element (ISRE) containing MxA promoter. Conditions: 30 µM. It counts as functional.
Assay [10] addresses Shiga toxin 2 (Escherichia coli O157:H7) (UniProt P09385+P09386). The assay is described as follows: E. coli 0.157:H7 Shiga Toxin SOP - stx2 screening assay. It counts as functional. The conditions noted are these: 30 µM.
For assay [11], the target named is T5, Tyrosyl-tRNA synthetase, putative (Trypanosoma cruzi (strain CL Brener)) (UniProt Q4DSP6).
T5 sequence (whole entry): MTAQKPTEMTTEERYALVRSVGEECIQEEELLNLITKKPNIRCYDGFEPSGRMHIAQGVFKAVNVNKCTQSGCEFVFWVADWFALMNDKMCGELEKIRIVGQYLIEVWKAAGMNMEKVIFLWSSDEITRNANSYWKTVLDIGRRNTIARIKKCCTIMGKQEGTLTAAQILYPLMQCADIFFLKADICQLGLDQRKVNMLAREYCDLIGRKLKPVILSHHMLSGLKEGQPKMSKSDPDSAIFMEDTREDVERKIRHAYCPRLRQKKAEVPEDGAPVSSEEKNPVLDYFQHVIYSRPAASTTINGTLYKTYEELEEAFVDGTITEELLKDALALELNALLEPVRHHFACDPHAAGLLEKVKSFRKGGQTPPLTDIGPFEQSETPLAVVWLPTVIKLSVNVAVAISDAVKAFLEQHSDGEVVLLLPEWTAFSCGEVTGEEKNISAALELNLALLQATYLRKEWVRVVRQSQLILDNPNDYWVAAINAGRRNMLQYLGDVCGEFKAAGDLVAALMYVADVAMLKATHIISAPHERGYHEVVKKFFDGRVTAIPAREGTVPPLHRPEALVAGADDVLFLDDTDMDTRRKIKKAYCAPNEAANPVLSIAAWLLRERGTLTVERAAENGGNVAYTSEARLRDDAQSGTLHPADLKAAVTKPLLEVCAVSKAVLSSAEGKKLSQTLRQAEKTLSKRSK
The assay is described as follows: Trypanosoma cruzi tyrosyl tRNA synthetase (TcYRS) _High Tyrosine SOP. Further: in the data most compounds retested in dose-response had high values. The class given is functional. The conditions noted are these: 30 µM.

Assay [12] deals with T5, Tyrosyl-tRNA synthetase, putative (Trypanosoma cruzi (strain CL Brener)). The assay can be described thus: Trypanosoma cruzi tyrosyl tRNA synthetase (TcYRS) SOP. It counts as functional. Conditions: 30 µM.
Assay [13] has as its target Chromo domain-containing protein 1 (Saccharomyces cerevisiae (strain ATCC 204508 / S288c) (Baker's yeast)) (UniProt P32657). The assay can be described thus: ScCHD-1 Enzyme Inhibition Assay. Further: in the data most compounds retested in dose-response had high values. It counts as functional. Conditions: 30 µM.

Chain of Sialic acid-binding Ig-like lectin 9 (Homo sapiens) (Q9Y336 whole entry): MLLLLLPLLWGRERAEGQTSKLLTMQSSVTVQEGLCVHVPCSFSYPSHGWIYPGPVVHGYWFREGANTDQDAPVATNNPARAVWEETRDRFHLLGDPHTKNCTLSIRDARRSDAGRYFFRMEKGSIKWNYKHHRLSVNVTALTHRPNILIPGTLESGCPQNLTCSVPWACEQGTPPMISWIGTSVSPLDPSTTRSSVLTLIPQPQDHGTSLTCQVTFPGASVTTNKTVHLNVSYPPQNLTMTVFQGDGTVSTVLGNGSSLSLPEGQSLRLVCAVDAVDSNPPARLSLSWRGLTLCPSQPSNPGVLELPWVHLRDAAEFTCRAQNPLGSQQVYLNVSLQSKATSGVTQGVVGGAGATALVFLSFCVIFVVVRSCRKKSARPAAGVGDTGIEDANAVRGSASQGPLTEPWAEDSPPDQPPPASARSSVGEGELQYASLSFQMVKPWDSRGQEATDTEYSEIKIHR
Chain of Chromo domain-containing protein 1 (Saccharomyces cerevisiae (strain ATCC 204508 / S288c) (Baker's yeast)) (P32657 whole entry, the tested form may be a part): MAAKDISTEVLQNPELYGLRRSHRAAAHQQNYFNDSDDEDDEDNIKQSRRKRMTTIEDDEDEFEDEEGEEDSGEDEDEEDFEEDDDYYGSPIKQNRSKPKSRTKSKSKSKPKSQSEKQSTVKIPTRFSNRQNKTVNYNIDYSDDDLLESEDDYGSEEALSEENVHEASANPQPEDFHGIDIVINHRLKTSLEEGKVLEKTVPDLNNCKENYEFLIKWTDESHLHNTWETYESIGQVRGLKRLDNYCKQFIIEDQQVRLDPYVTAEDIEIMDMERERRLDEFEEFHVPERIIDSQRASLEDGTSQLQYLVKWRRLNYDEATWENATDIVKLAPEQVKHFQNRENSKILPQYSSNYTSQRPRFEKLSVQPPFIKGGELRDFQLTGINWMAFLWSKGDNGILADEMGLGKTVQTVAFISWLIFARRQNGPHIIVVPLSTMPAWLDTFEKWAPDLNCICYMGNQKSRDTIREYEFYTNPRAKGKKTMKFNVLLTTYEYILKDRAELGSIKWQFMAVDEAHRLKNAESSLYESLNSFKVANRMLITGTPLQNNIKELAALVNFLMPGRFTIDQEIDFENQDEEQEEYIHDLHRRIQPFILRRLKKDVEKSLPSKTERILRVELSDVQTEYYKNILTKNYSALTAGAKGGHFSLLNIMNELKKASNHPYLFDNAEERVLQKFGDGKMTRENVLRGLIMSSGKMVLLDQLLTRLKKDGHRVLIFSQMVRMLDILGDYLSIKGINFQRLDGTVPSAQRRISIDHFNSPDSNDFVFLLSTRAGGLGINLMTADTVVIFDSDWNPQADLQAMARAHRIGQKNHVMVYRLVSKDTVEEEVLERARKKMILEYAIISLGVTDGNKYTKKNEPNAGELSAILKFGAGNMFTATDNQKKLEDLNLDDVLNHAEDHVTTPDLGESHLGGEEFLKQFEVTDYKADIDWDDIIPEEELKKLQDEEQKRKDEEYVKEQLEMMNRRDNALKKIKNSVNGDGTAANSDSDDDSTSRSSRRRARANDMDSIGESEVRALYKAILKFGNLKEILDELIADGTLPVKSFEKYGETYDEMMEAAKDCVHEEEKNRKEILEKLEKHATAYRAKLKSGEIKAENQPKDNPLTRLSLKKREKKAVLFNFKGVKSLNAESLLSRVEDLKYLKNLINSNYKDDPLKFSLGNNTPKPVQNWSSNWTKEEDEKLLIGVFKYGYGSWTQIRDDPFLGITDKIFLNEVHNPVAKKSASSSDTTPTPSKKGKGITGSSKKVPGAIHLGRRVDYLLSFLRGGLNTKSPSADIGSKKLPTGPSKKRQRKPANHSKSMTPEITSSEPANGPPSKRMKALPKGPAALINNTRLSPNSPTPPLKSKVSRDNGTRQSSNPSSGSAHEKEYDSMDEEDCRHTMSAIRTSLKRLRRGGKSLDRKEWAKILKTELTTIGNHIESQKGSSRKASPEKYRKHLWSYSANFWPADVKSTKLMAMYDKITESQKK

Regarding `COc1cc(CNCC(O)c2ccc(F)c(F)c2)cc2c1OCO2` (configuration not stated), the Percent Effect was -2.52% in assay [1]; 13.5% in assay [2]; 1.66% in assay [3]; 1.05% in assay [4]; 3.77% in assay [5]; -6.41% in assay [6]. For the same molecule, the Percent Effect is 0.185% in [7]; 18.1% in assay [8]; 17.8% in [9]; -9.43% in [10]; 7.92% in assay [11]; 13.4% in assay [12]. Further, the Percent Effect in [13] was -5.65%.

For the molecule `Cc1ncsc1CN1CC[C@H]2C[C@H](c3ccncn3)O[C@@H]2C1`, the Percent Effect in assay [1] is 1.18%; in assay [2], 10.4%; in assay [3], 1.35%; in [4], 2.98%; in assay [5] it was -6.01%; in [6], -9.57%. Besides, the Percent Effect in assay [7] amounted to 0.645%; in [8], 9.4%; in assay [9], 24.2%; in assay [10] it was 0.203%; in [11], 1.06%; in assay [12], 6.41%. In addition, the Percent Effect in assay [13] was -5.8%.

Consider `CCn1ccnc1CN1CCCN(C(=O)Cc2ccc(C)nc2)CC1`, for which the Percent Effect is -2.41% in assay [1]; 5.2% in assay [2]; 1.82% in assay [3]; 5.72% in assay [4]; 3.18% in [5]; 2.45% in assay [6]. Moreover, the Percent Effect in assay [7] is 3.16%; in [8], 10.4%; in assay [9] it was -0.845%; in [10] it was 6.49%; in assay [11], -0.952%; in assay [12], 0%. Also, the Percent Effect in assay [13] was -16.3%.

As to `CCN(CC)C(=O)c1ccc(NC(=O)CNc2ccc(Br)cc2F)cc1`, the Percent Effect in [1] was -3.06%; in [2], 10.5%; in [3], 0.958%; in [4], 1.85%; in [5], -6.58%; in assay [6] it was 1.85%. For the same molecule, the Percent Effect in assay [7] is -17.8%; in assay [8] it was 12%; in assay [9] it was 2.22%; in assay [10] it was -41.8%; in assay [11] it was 5.32%; in assay [12], 20.8%. Also, the Percent Effect in [13] was -13%.
